# Values joined by “and” are separate entries in the source; they are usually repeats but may differ in a detail not shown here. Identical values can stand only once. This is part of a sample that, as a whole, favours compounds with a hit. Of some 83,000 tested, about 20% had one in any assay.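 96-well plates, one dose, 48 hours. Percent growth reported; active if below 10.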 Active and inactive are the calls of the source.
# Test system: ACHN renal
# Assay: NCI-60 one-dose screen, 48 h (100 = growth as untreated, 0 = no growth, -100 = all killed)
# Conditions: 10 µM unless noted
row,SMILES,growth
1,Cn1cc(-c2cc3nc(-c4cn(C)c5ncccc45)cc(N)n3n2)c2cc(F)ccc21,17.6% (inactive)
2,Cc1ccccc1NC(=O)c1cccc(NC(=O)CCl)c1,22.8% (inactive)
3,FC(F)(F)c1cc2c(Cl)ncnc2n1CCN1CCCCC1,-22.5% (active)
4,Cn1cc(-c2cc(N)n3nc(-c4c[nH]c5ccc(Cl)cc45)cc3n2)c2cc(Br)cnc21,-76.3% (active)

# Test system: CAKI-1 renal
# Assay: as above
# Conditions: 10 µM unless noted
row,SMILES,growth
1,COc1ccc(-c2nc3ccccc3n2CC(=O)N=Nc2c(O)[nH]c3ccc(OC)cc23)cc1,-53.5% (active)
2,COc1cc(NC(=O)C(C)C)ccc1C(=O)NC(=S)Nc1ccc(S(N)(=O)=O)cc1,96.7% (inactive)
3,COc1cc(C2CC(c3cc(OC)c(OC)c(OC)c3)=Nc3c(N)nc(N)nc3N2)ccc1Oc1nc(Nc2ccc(F)cc2)nc(N(C)C)n1 (configuration not stated),52.3% (inactive)
4,COc1ccc(C2=NN(C(=O)[C@H]3[C@@H](c4ccco4)c4sc(=O)[nH]c4S[C@@H]3C)C(c3ccc4ccccc4c3)C2)cc1 (some centres not stated),20.7% (inactive)
5,O=C(CSc1nc2c(c(=O)[nH]1)CCCC2)Nc1ccccc1C(=O)O,89.5% (inactive)
6,O=C1c2cccc3c(N4CCN(c5ccccc5)CC4)ccc(c23)C(=O)N1c1cccc(-c2nn(-c3ccccc3)cc2-c2nc3ccccc3s2)c1,83.3% (inactive)
7,N#CCc1nnc(NC(=O)c2ccc(-n3c(=O)[nH]c4ccccc4c3=O)cc2)s1,86.3% (inactive)
8,CCOC(=O)/C(F)=C/C1CC1C(c1ccccc1)c1ccccc1 (configuration not stated),65.6% (inactive)
9,Cc1ccc(S(=O)(=O)N(CCn2ccnc2[N+](=O)[O-])CCn2ccnc2[N+](=O)[O-])cc1,89.2% (inactive)
10,CC(C)(C)C(=O)c1c2c(c3ccc4c5ccccc5ccc4n13)C(=O)c1ccccc1C2=O,85.4% (inactive)
11,O=C(N=Nc1c(O)[nH]c2ccc(Cl)cc12)c1ccc2nc(-c3ccc(Cl)cc3)[nH]c2c1,82.8% (inactive)
12,COc1ccc(NC(=O)Cn2c(/C=C/c3cccc(OC)c3)nc3ccccc3c2=O)cc1,50.9% (inactive)
13,Cc1cccc(/C=C/c2ccc(NC(=S)NCCCCN(C)C)cc2)c1,-89.6% (active)
14,Cc1ccc(C(=O)C[n+]2cccc3c4ccccc4ccc32)cc1,53.2% (inactive)
15,c1ccc(CSc2nnc(-c3ccc4nc(-c5ccccc5)[nH]c4c3)o2)cc1,-44.9% (active)
16,O=C(Nc1ccc(-c2ccc3c(c2)NC(=O)/C3=C\c2ccc[nH]2)cc1)Nc1cccc(Cl)c1,-14.9% (active)
17,N#Cc1c(-c2ccc(F)cc2)nc(SCc2ccc(F)cc2)nc1N1CCNCC1,-80.1% (active)
18,Cc1cc(C2(c3cc(C)c(OCC(O)CNc4c(C)n(C)n(-c5ccccc5)c4=O)cc3C(C)C)OC(=O)c3ccccc32)c(C(C)C)cc1OCC(O)CNc1c(C)n(C)n(-c2ccccc2)c1=O (configuration not stated),21.9% (inactive)
19,O=CNc1cccc(-n2cnc3cc(-c4ccc(O)cc4)ccc32)c1,42.2% (inactive)

row,SMILES,growth
1,COc1ccc(S(=O)(=O)Nc2ccc(-c3ccc4c(c3)NC(=O)/C4=C\c3ccc[nH]3)cc2)cc1OC,-11% (active)
2,CC(=O)Nc1cccc(-n2c(COc3ccc(Br)cc3)nc3ccccc32)c1,72.4% (inactive) and 101% (inactive)
3,CCCCNC(=S)Nc1ccc(OCc2nc3ccc(Cl)cc3[nH]2)cc1,21.6% (inactive)
4,COc1ccc(OC)c(Cn2cc(C#N)c(N)c2C(=O)c2ccc(Br)cc2)c1,45.2% (inactive)
5,NCCCCn1c(SCCc2c[nH]c3ccccc23)nnc1-c1ccc2ccccc2n1,-9.25% (active)
6,COc1cc(CNC(=O)C[C@H](C)CCC=C(C)C)ccc1OCc1cn(-c2ccccc2Cl)nn1,46.3% (inactive)
7,NS(=O)(=O)c1ccc(N2N=C(c3ccc(NC(=O)Nc4ccccc4)cc3)CC2c2ccc(Br)cc2)cc1 (configuration not stated),-85.4% (active)
8,COc1ccc(NC(=O)CSc2nnc(-c3ccc(-c4nc5ccc(Cl)cc5[nH]4)cc3)o2)cc1,8.1% (active)
9,CC1=C(C(=O)OCc2ccccc2)C(c2ccc(N(C)C)cc2)n2c(nc3ccccc32)N1 (configuration not stated),55.6% (inactive)
10,NS(=O)(=O)c1ccc(Nc2nc(N/N=C/c3cc(Br)c(O)c(Br)c3)nc(Nc3ccccc3)n2)cc1,94.4% (inactive)
11,COc1cccc(NC(=O)c2ccc(NC(=O)CCl)s2)c1,53.8% (inactive)
12,Cc1oc(-c2ccccc2)nc1CN[C@@H]1C[C@@H]2C[C@H]([C@H]1C)C2(C)C,44.5% (inactive)
13,C=CC(=O)Nc1ccc(C(=O)/C=C/c2ccc(N(C)C)cc2)c(O)c1,-18.1% (active)
14,COc1cc(/C=C/C(=O)c2cnn(-c3cc(=O)[nH]c4ccc(Cl)cc34)c2C)cc(OC)c1OC,-68.4% (active)
15,COc1cc(C=O)ccc1Oc1nc(Nc2ccc(F)cc2)nc(N(C)C)n1,69.2% (inactive) and 58.3% (inactive)
16,Cn1cc(-c2cc3nc(-c4cn(C)c5ncccc45)cc(N)n3n2)c2cc(F)ccc21,12.8% (inactive)
17,Cc1ccccc1NC(=O)c1cccc(NC(=O)CCl)c1,74.5% (inactive)
18,FC(F)(F)c1cc2c(Cl)ncnc2n1CCN1CCCCC1,21.3% (inactive)
19,Cn1cc(-c2cc(N)n3nc(-c4c[nH]c5ccc(Cl)cc45)cc3n2)c2cc(Br)cnc21,-63% (active)
